Experimental data as given in PubChem BioAssay (NCATS).
Records with an inconclusive call do not appear. The source made the active and inactive calls. Calls follow the shape of the dose curve; as a rule, active = well fitted curve in the direction sought with a large enough effect; inconclusive = small, poorly fitted or top-dose-only effect, or another doubt; inactive = no such curve, though single readings can be large; an effect the other way counts as inactive or inconclusive.

Key:
[1] = qHTS of pediatric cancer cell lines to identify multiple opportunities for drug repurposing: Primary screen for SK-N-MC cells (AID 1347093); settings: SK-N-MC viability, CellTiter-Glo luminescence, 48 h; series mostly up to 46 µM; also: potency is read from the fitted curve at half-maximal effect
Method in brief: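 Metabolically active cells were quantified by ATP-dependent luminescence (CellTiter-Glo, 15 min at room temperature) following 48 h treatment. Cells had been plated at 500-1,000 per well and settled for 5 h beforehand.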

[2] = qHTS of pediatric cancer cell lines to identify multiple opportunities for drug repurposing: Primary screen for BT-37 cells (AID 1347094); settings: BT-37 viability, CellTiter-Glo luminescence, 48 h; series mostly up to 57.3 µM; also: potency is read from the fitted curve at half-maximal effect
Method in brief: (§1)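 Luminescence from CellTiter-Glo served as readout of metabolically active cells after 48 h compound exposure. Titrations: MIPE 11-point, from 0.78 nM; NPC 8-point, from 0.59 nM (final). Concentration-response curves came straight from the primary screen.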

[3] = qHTS of pediatric cancer cell lines to identify multiple opportunities for drug repurposing: Primary screen for U-2 OS cells (AID 1347096); settings: U-2 OS viability, CellTiter-Glo luminescence, 48 h; series mostly up to 46 µM; also: nearly all actives have a fitted effect of over 50% in size
Method in brief: (§2)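 Cells (500-1,000/well) rested 5 h, then received compounds for 48 h; metabolically active cells were measured by CellTiter-Glo luminescence. Final concentrations spanned up to 46 µM (MIPE, 11-point) or 0.59 nM-46 µM (NPC, 8-point) in primary screens, 11-point in follow-ups.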

[4] = qHTS of pediatric cancer cell lines to identify multiple opportunities for drug repurposing: Primary screen for Saos-2 cells (AID 1347097); settings: Saos-2 viability, CellTiter-Glo ATP luminescence, 48 h; series mostly up to 46 µM; also: nearly all actives have a fitted effect of over 40% in size; also: potency is read from the fitted curve at half-maximal effect
Method in brief: as §1

[5] = qHTS of pediatric cancer cell lines to identify multiple opportunities for drug repurposing: Primary screen for NB1643 cells (AID 1347099); settings: NB1643 neuroblastoma viability, CellTiter-Glo luminescence, 48 h; series mostly up to 46 µM; also: nearly all actives have a fitted effect of over 50% in size; also: potency is read from the fitted curve at half-maximal effect
Method in brief: as §1

[6] = qHTS of pediatric cancer cell lines to identify multiple opportunities for drug repurposing: Primary screen for LAN-5 cells (AID 1347100); settings: LAN-5 neuroblastoma viability, CellTiter-Glo luminescence, 48 h; series mostly up to 46 µM; also: potency is read from the fitted curve at half-maximal effect
Method in brief: as §2

[7] = qHTS of pediatric cancer cell lines to identify multiple opportunities for drug repurposing: Primary screen for Rh18 cells (AID 1347102); settings: Rh18 rhabdomyosarcoma viability, CellTiter-Glo luminescence, 48 h; series mostly up to 46 µM; also: nearly all actives have a fitted effect of over 65% in size
Method in brief: as §2

[8] = qHTS of pediatric cancer cell lines to identify multiple opportunities for drug repurposing: Primary screen for RD cells (AID 1347104); settings: RD rhabdomyosarcoma viability, CellTiter-Glo luminescence, 48 h; series mostly up to 46 µM; also: nearly all actives have a fitted effect of over 55% in size; also: potency is read from the fitted curve at half-maximal effect
Method in brief: as §1

[9] = qHTS of pediatric cancer cell lines to identify multiple opportunities for drug repurposing: Primary screen for MG 63 (6-TG R) cells (AID 1347105); settings: MG 63 (6-TG R) viability, CellTiter-Glo, 48 h; series mostly up to 46 µM; also: nearly all actives have a fitted effect of over 50% in size; also: potency is read from the fitted curve at half-maximal effect
Method in brief: as §1

[10] = qHTS of pediatric cancer cell lines to identify multiple opportunities for drug repurposing: Primary screen for control Hh wild type fibroblast cells (AID 1347106); settings: Hh wild-type fibroblast viability, CellTiter-Glo luminescence, 48 h; series mostly up to 46 µM;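 also: a drop in luminescence marks cytotoxicity and a rise apparent proliferation; nearly all actives have a fitted effect of over 55% in size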
Method in brief: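 Cells (500-1,000/well) in growth media were settled 5 h at 37 degrees C, then given compounds for 48 h. Viability was read as CellTiter-Glo luminescence. Primary runs used MIPE at 11 points (0.78 nM-46 µM) and NPC at 8 points (0.59 nM-46 µM); follow-ups used 11 points.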

[11] = qHTS of pediatric cancer cell lines to identify multiple opportunities for drug repurposing: Primary screen for Rh30 cells (AID 1347107); settings: Rh30 rhabdomyosarcoma viability, CellTiter-Glo luminescence, 48 h; series mostly up to 46 µM; also: nearly all actives have a fitted effect of over 75% in size
Method in brief: as §2

[12] = qHTS of pediatric cancer cell lines to identify multiple opportunities for drug repurposing: Primary screen for Rh41 cells (AID 1347108); settings: Rh41 rhabdomyosarcoma viability, CellTiter-Glo luminescence, 48 h; series mostly up to 46 µM; also: nearly all actives have a fitted effect of over 70% in size; also: potency is read from the fitted curve at half-maximal effect
Method in brief: as §1

[13] = qHTS of pediatric cancer cell lines to identify multiple opportunities for drug repurposing: Confirmatory screen for NB1643 cells (AID 1347109); settings: NB1643 neuroblastoma cell viability; series mostly up to 45.9 µM; also: nearly all actives have a fitted effect of over 45% in size
Method in brief: as §2

[14] = qHTS of pediatric cancer cell lines to identify multiple opportunities for drug repurposing: Confirmatory screen for BT-12 cells (AID 1347112); settings: BT-12 rhabdoid tumor cells, viability; series mostly up to 45.9 µM; also: nearly all actives have a fitted effect of over 55% in size; also: potency is read from the fitted curve at half-maximal effect
Method in brief: as §2

[15] = qHTS of pediatric cancer cell lines to identify multiple opportunities for drug repurposing: Confirmatory screen for LAN-5 cells (AID 1347113); settings: LAN-5 neuroblastoma cell viability; series mostly up to 45.9 µM; also: nearly all actives have a fitted effect of over 65% in size
Method in brief: as §2

[16] = qHTS of pediatric cancer cell lines to identify multiple opportunities for drug repurposing: Primary screen for SK-N-SH cells (AID 1347098); settings: SK-N-SH viability, CellTiter-Glo luminescence, 48 h; series mostly up to 57 µM; also: nearly all actives have a fitted effect of over 65% in size; also: potency is read from the fitted curve at half-maximal effect
Method in brief: as §2

[17] = qHTS of pediatric cancer cell lines to identify multiple opportunities for drug repurposing: Primary screen for NB-EBc1 cells (AID 1347095); settings: NB-EBc1 neuroblastoma viability, CellTiter-Glo luminescence, 48 h; series mostly up to 46 µM; also: potency is read from the fitted curve at half-maximal effect
Method in brief: as §1

[18] = qHTS of pediatric cancer cell lines to identify multiple opportunities for drug repurposing: Primary screen for BT-12 cells (AID 1347101); settings: BT-12 viability, CellTiter-Glo luminescence, 48 h; series mostly up to 57.3 µM; also: nearly all actives have a fitted effect of over 25% in size; also: potency is read from the fitted curve at half-maximal effect
Method in brief: as §2

[19] = qHTS of pediatric cancer cell lines to identify multiple opportunities for drug repurposing: Primary screen for OHS-50 cells (AID 1347103); settings: OHS-50 osteosarcoma viability, CellTiter-Glo luminescence, 48 h; series mostly up to 57.3 µM; also: nearly all actives have a fitted effect of over 40% in size; also: potency is read from the fitted curve at half-maximal effect
Method in brief: as §2

[20] = qHTS of pediatric cancer cell lines to identify multiple opportunities for drug repurposing: Confirmatory screen for A673 cells (AID 1347110); settings: A673 Ewing sarcoma cell viability; series mostly up to 45.9 µM;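 also: potency is read from the fitted curve at half-maximal effect; cells exposed to compound for 48 h before the viability read; nearly all actives have a fitted effect of over 65% in size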
Method in brief: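 qHTS titration format: primary MIPE 0.78 nM-46 µM (11 pts), NPC 0.59 nM-46 µM; confirmation 11 pts. 48 h, CTG luminescence.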

Measured: Potency

Cc1oncc1C(=O)Nc1ccc(C(F)(F)F)cc1
inactive: [2] | [3] | [4] | [5] | [6] | [7] | [8] | [9] | [10] | [11] | [12] | [13] | [14] | [15]
active: [1] 6.68 µM

CC(C)(C)OC(=O)CN(Cc1ccc(Cl)cc1)Cc1ccc([N+](=O)[O-])s1
inactive: [2] | [3] | [16] | [6] | [7] | [9] | [10] | [11]
active: [1] 20.9 µM

C[C@H](NC(=O)Cc1cc(F)cc(F)c1)C(=O)N[C@@H]1C(=O)N(C)c2ccccc2-c2ccccc21
active: [1] 5.26 µM | [16] 12.1 µM | [5] 6.62 µM | [8] 16.6 µM | [9] 11.8 µM | [12] 14.8 µM
inactive: [17] | [3] | [6] | [18] | [7] | [10] | [11]

CCn1c(-c2nonc2N)nc2cnc(Oc3cccc(NC(=O)c4ccc(OCCN5CCOCC5)cc4)c3)cc21
active: [1] 7.43 µM | [4] 0.662 µM | [6] 2.96 µM | [18] 6.11 µM | [19] 15.3 µM
inactive: [17] | [3] | [7] | [9] | [10]

CC(C)C[C@H](NC(=O)[C@@H](O)[C@H](N)Cc1ccccc1)C(=O)O
active: [1] 29.6 µM | [2] 27.3 µM | [4] 18.7 µM | [16] 24.1 µM | [18] 30.6 µM | [19] 19.3 µM | [8] 37.2 µM
inactive: [3] | [10]

O=C(Nc1ccc(F)c(C(F)(F)F)c1)Nc1nnc(-c2ccncc2)s1
inactive: [2] | [3] | [4] | [6] | [7] | [19] | [10] | [12]
active: [1] 20.9 µM

OCCn1cc(-c2cnc3nnn(Cc4ccc5ncccc5c4)c3n2)cn1
inactive: [1] | [17] | [3] | [4] | [16] | [5] | [6] | [18] | [7] | [19] | [8] | [9] | [10] | [11]

Cc1cc(-c2ccc(CC(=O)Nc3ccc(-c4cccnc4)cc3)cc2)ccn1
inactive: [2] | [7] | [9] | [10]
active: [1] 9.35 µM

N#CC[C@H](C1CCCC1)n1cc(-c2ncnc3[nH]ccc23)cn1
inactive: [17] | [3] | [4] | [16] | [18] | [10]
active: [1] 23.5 µM | [5] 14.8 µM | [6] 18.7 µM

O=C(c1cc(Cc2n[nH]c(=O)c3ccccc23)ccc1F)N1CCN(C(=O)C2CC2)CC1
inactive: [3] | [7] | [13]
active: [1] 7.43 µM | [17] 10.5 µM | [16] 21.5 µM | [5] 14.8 µM | [6] 14.8 µM | [19] 24.3 µM | [20] 104 nM | [14] 18.5 µM

NC(=O)c1ccc(-c2nc(-c3ccc4c(c3)OCO4)c(-c3ccccn3)[nH]2)cc1
inactive: [1] | [17] | [3] | [4] | [16] | [5] | [6] | [18] | [7] | [19] | [8] | [9] | [10] | [11]

CCCn1c(=O)c2[nH]c(C34CC5CC3C[C@@H](C5)C4)nc2n(CCC)c1=O
active: [1] 10.5 µM
inactive: [2] | [3] | [16] | [18] | [10]

Nc1nccc(-c2ccc3noc(-c4ccc(Cl)cc4)c3c2)n1
inactive: [17] | [3] | [4] | [6] | [7] | [8] | [9] | [11] | [12]
active: [1] 10.5 µM | [5] 16.6 µM

C[C@]12CC[C@H](O)CC1=CC[C@@H]1[C@H]2CC[C@]2(C)C(c3cccnc3)=CC[C@H]12
inactive: [1] | [2] | [3] | [16] | [5] | [6] | [18] | [7] | [19] | [8] | [9] | [10] | [11] | [12]

COc1ccccc1-c1cccc(-c2c(O)c3cc(C#N)c(Cl)cc3[nH]c2=O)c1
active: [1] 34 µM | [17] 7.62 µM
inactive: [3] | [16] | [5] | [6] | [7] | [19] | [8] | [9] | [10] | [11] | [12]
